# Compounds with a hit are over-represented: about 9.2% of the library has one in this group of screens.
# NPC1 promoter act: qHTS Assay for NPC1 Promoter Activators. Huh7 NPC1 promoter luciferase reporter, 24 h. Potency, µM (doses to about 9.22 µM), for inactives: at the highest dose activation, hits mostly activators. hit rate 2.4% among 320,000. AID 485313, 2010; further: % of control where 0% means no effect; nearly all actives have a fitted effect of over 60% in size
#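 Cells: Huh7 expressing luciferase under the NPC1 promoter, 1500/well. Seeded 2 h, compound added, incubated 24 h at 37 °C. Luciferase reagent, 10 min ambient, then luminescence.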
# FLuc modulator: qHTS profiling assay for firefly luciferase inhibitor/activator using purifed enzyme and Km concentrations of substrates (counterscreen for miR-21 project). Potency, µM (series often up to 57.5 µM), for inactives: at the top dose activity change, negative = inhibition, usual class: inhibitors. Luciferin 4-monooxygenase (Photinus pyralis), P08659. AID 588342, 2011. purified FLuc, Km substrates, luminescence inhibition. hit rate 6.9% among 360,000;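 further: plate controls were vehicle for no effect and reference inhibitor for full effect; nearly all actives have a fitted effect of over 55% in size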
# Target sequence (P08659 whole entry, looked up): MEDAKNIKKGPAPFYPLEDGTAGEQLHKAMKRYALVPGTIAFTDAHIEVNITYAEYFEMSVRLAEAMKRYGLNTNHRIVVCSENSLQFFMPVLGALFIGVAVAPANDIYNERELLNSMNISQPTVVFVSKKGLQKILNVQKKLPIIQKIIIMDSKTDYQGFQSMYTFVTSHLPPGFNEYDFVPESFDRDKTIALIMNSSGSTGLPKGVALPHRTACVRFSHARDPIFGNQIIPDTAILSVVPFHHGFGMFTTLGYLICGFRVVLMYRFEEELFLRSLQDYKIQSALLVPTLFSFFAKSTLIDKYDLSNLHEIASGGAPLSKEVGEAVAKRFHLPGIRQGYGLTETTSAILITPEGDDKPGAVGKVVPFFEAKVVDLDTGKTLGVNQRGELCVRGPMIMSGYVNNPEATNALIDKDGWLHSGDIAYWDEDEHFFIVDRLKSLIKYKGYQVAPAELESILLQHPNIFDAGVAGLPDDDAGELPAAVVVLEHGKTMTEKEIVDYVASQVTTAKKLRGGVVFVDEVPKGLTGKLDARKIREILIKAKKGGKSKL
#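 Biochemical qHTS of compounds, final roughly 60 µM downward over six points, against 10 nM purified firefly luciferase using Km concentrations of substrates (10 uM D-luciferin, 10 uM ATP) in Tris acetate pH 7.5 buffer; luminescence output.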
# SMN2 splice up: qHTS Assay for Enhancers of SMN2 Splice Variant Expression. HEK293 SMN2-luciferase splicing reporter, luminescence, 30-36 h. Potency, µM (highest dose often 46.1 µM), for the others: top-dose activity change, positive = activation, usual class: activators. hit rate 2.8% among 210,000; further: % of control where 0% means no effect; nearly all actives have a fitted effect of over 55% in size
#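 HEK293 cells carry an SMN2 minigene-luciferase reporter in which exon 7 inclusion puts luciferase in frame. Cells were seeded at 2000 cells/well, attached for 10-12 hours, then exposed to compounds for 30-36 hours at 37C before ONE-Glo luminescence.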
# ELG1 genotoxic: qHTS screen for small molecules that induce genotoxicity in human embryonic kidney (HEK293T) cells expressing luciferase-tagged ELG1; HEK293T ELG1-luciferase reporter, luminescence, 16 h; Potency, µM (titrated, usually from 46 µM), for the others: at the top dose activity change, positive = activation, hits mostly activators; hit rate 1.3% among 330,000; further: % of control where 0% means no effect; nearly all actives have a fitted effect of over 60% in size
#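 Reporter readout depends on ELG1 protein level, which increases with genetic stress. After 16 hr compound exposure at 37 °C, luciferase activity was quantified using ONE-Glo.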
# Rab9 promoter act: qHTS Assay for Rab9 Promoter Activators; hit rate 2.8% among 320,000; Huh7 Rab9 promoter-luciferase reporter, luminescence, 24 h; Potency, µM (series often up to 9.22 µM), without a hit: at the top dose activation, negative = inhibition, most hits filed as activators; AID 485297, 2010; further: % of control where 0% means no effect; nearly all actives have a fitted effect of over 60% in size
#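 Luciferase signal after 10 min detection reagent at ambient indicates Rab9 promoter upregulation; stably transfected Huh7 cells were treated 24 h with compound in DMSO at 37 °C, 5% CO2.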
# ELG1 DNA repair: qHTS screen for small molecules that inhibit ELG1-dependent DNA repair in human embryonic kidney (HEK293T) cells expressing luciferase-tagged ELG1; HEK293T ELG1-luciferase reporter, luminescence, 16 h; DNA damage induced by 5-fluorouridine; hit rate 2.3% among 330,000; Potency, µM (titrated, usually from 46.1 µM), inactives show top-dose activity change, negative = inhibition, hits mostly inhibitors; AID 504467, 2011; further: on the % scale 0 is the no-effect control and ±100 the full control effect; nearly all actives have a fitted effect of over 55% in size
#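 Reporter activity after DNA damage by 5-fluorouridine is monitored. Compound-treated cells incubate 16 hr at 37 °C, then ONE-Glo is added for 30 min before luminescence reading.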
# Active calls of the source: *; ? = inconclusive; . = not tested or not shown; ! = not active in a repeat; [ ] = remark or other dose. The call rests on the fitted dose curve; in most records, active means well fitted curve in the direction sought with a large enough effect; inconclusive means small, poorly fitted or top-dose-only effect, or another doubt; inactive means no such curve, though single readings can be large; an effect the other way counts as inactive or inconclusive. Potency means the concentration at half of the fitted maximal effect.
SMILES,NPC1 promoter act,FLuc modulator,SMN2 splice up,ELG1 genotoxic,Rab9 promoter act,ELG1 DNA repair
COc1ccc(NC(=O)N2CCc3c(sc4c3CCCC4)C2c2ccc(F)cc2)cc1 (stereo not given),.,-4%,.,.,.,.
Cc1ccc(NC(=O)Cc2nc(CN(C)CC(=O)Nc3ccc(C)cc3)cs2)cc1,-6%,-10%,.,-3%,3%,?
COc1ccc(OCc2cc(C(=O)N3CCCC(OC)C3)no2)c2ccccc12 (stereo not given),?,27µM*,.,?,?,?
CCOC(=O)c1sc(NC(=O)c2cccs2)nc1C,?,2.4µM*,?,?,?,?
Cc1cc(N2CCN(C)CC2)ccc1NC(=O)c1c2c(nc3ccccc13)CCN(Cc1ccccc1)C2,-41%,-8%,-70%,23µM*,-32%,?
CCCN1CCN(C(=O)c2cc3c(s2)-c2ccccc2OC3)CC1,?,7.6µM*,.,15µM*,4µM*,?
COc1ccc(OCc2n[nH]c(=S)n2-c2ccc(C)cc2)cc1,-6%,-16%,-21%,3%,-3%,-2%
CCC1C/C(=C/c2ccco2)C(=O)/C(=C/c2ccco2)C1 (stereo not given),1%,-8%,-9%,6%,3%,?
CN(Cc1ccccc1)c1ncnc2ccc(Br)cc12,-1%,0%,?,-15%,0%,18µM*
Cc1cc(C)cc(OCC(=O)Nc2nonc2NC(=O)COc2cc(C)cc(C)c2)c1,-2%,-2%,-2%,-1%,-6%,6%
Cc1ccc2scc(N3CCc4ccccc4C3)c(=O)c2c1,.,4.8µM*,.,.,.,.
O=C(Nc1ccn(Cc2ccc(Cl)cc2)n1)c1ccc2c(c1)OCO2,.,21µM*,6%,.,.,.
CCCCOC(=O)Oc1ccc2c(=O)c(Oc3cc(C)cc(C)c3)coc2c1,-3%,-7%,-7%,-3%,-2%,14%
CCOC(=O)c1ccc(NC(=O)c2cnc3c(-c4ccc(F)cc4)c(C)nn3c2C)cc1,.,-10%,.,.,.,.
Cc1ccc(CNC(=O)C2CCCN(c3ncnc4onc(-c5ccc(F)cc5)c34)C2)cc1 (stereo not given),.,2%,.,.,.,.
O=C(N/N=C/c1ccc(O)cc1O)C(=O)N/N=C/c1ccc(O)cc1O,3%,0%,.,2%,-5%,-11%
Cc1cc(C)c2[nH]c(C(=O)N3CCC(n4nccc4NC(=O)C4CC4)CC3)c(C)c2c1,0%,0%,.,0%,1%,2%
COC(=O)c1sccc1-c1ccc(C(=O)Nc2cccnc2)o1,2.2µM*,8.5µM*,18µM*,16%,3.5µM*,?
COc1ccc([C@]23Cc4ccccc4C(O2)C2=C(CC4(CCCCC4)OC2=O)O3)cc1,-1%[1.84 µM],?,.,.,10%[1.84 µM],.
COc1ccc(/C=N\NC(=O)c2ccc(F)cc2)cc1COc1cc(F)ccc1[N+](=O)[O-],-18%,2%,.,-13%,-10%,21µM*
COc1ccc(CCNC(=O)C2CC(c3ccccc3[N+](=O)[O-])=NO2)cc1 (stereo not given),?,19µM*,27%,21%,?,?
CC(C(=O)Nc1ccc(S(=O)(=O)N2CCCC2)cc1)N1CCCC(C(N)=O)C1 (stereo not given),0%,5%,.,-2%,-7%,1%
Cc1cccc(Cn2cc3c(=O)n(CC(=O)Nc4c(C)cccc4C)nc-3c3cc(F)ccc32)c1,.,-7%,.,.,.,.
Cc1nc(C)c(C(=O)N/N=C/c2cn(C)c3ccccc23)s1,-3%,17µM*,-4%,1%,8%,?
O=S(=O)(c1ccc2ccccc2c1)N1CCC(c2nc(-c3ccncc3)no2)CC1,-17%,0%,-78%,0%,-21%,13µM*
SMILES,NPC1 promoter act,FLuc modulator,SMN2 splice up,ELG1 genotoxic,Rab9 promoter act,ELG1 DNA repair
O=C(Nc1ccc(Cl)cc1)Nc1cccnc1,25%,12µM*,16%,?,?,?
CC1=CC(C)(C)Nc2ccc(OC(=O)c3ccco3)cc21,-3%,21µM*,-16%,23%,17%,?
Nc1cc(Cl)ccc1C(=O)OCC(=O)NC1CCCCCCC1,5%,1%,.,0%,14%,?
Cc1ccc(CNC(=O)CCc2nc3ccccc3c(=O)[nH]2)cc1,2%,-1%,-18%,-1%,0%,-11%
Cc1ccc(C(=O)/C=C\C(=O)c2ccc(C)cc2)cc1,-8%,?,24%,?,0%,?
COC(=O)c1ccc2c(=O)n(NC(=O)C(c3ccccc3)c3ccccc3)c(=S)[nH]c2c1,1%,-16%,-17%,-9%,-3%,26µM*
COc1ccc(/C=C2\SC(=N)N(c3nccs3)C2=O)cc1OC,-3%,2.1µM*,-23%,?,0%,?
O=C(COC(=O)c1ccc(Br)o1)Nc1ncc([N+](=O)[O-])s1,17%,17µM*,.,4%,22%,?
CCc1ccc(C(=O)c2cn(CC(=O)Nc3cc(OC)ccc3OC)c3ccc(Cl)cc3c2=O)cc1,.,0%,15%,.,.,.
CC(=O)Nc1ccc(NC(=O)C(C)c2cccc(C(=O)c3ccccc3)c2)cc1 (stereo not given),1%,-16%,-6%,-5%,-3%,-25%
CCc1nc2sc3c(c2c(=S)[nH]1)CC(C)(C)OC3,15%,-10%,.,0%,9%,11%
CN(C)S(=O)(=O)c1cccc(C(=O)OCC(=O)Nc2sccc2C(N)=O)c1,-4%,2%,.,-17%,5%,18µM*
